In PubChem BioAssay AID1851 (National Center for Advancing Translational Sciences (NCATS), 2009):
Where “and” joins values, the source holds several entries; their conditions need not be identical. Equal values may be shown once. About 5,800 (36%) of roughly 16,000 compounds were called active. Roughly 23% stayed inconclusive and do not appear here. The call rests on the fitted dose curve; in most records, active means well fitted curve in the direction sought with a large enough effect; inconclusive means small, poorly fitted or top-dose-only effect, or effect the other way; inactive means no such curve, though single readings can be large or run the other way. The list shows a part of the results. Where a structure was tested more than once in an assay, its records may differ in their call.

What follows are compounds tested against Cytochrome P450 2C19 (Homo sapiens) (UniProt P33261) (assay: Cytochrome panel assay with activity outcomes). Settings: recombinant CYP, pro-luciferin dealkylation, luminescence, p450-cyp2c19; series mostly up to 57.1 µM; activity, negative = inhibition: at the top concentration.
On the % scale 0 is the no-effect control and ±100 the full control effect.

Cytochrome P450 2C19 (Homo sapiens), sequence (P33261 whole entry, looked up): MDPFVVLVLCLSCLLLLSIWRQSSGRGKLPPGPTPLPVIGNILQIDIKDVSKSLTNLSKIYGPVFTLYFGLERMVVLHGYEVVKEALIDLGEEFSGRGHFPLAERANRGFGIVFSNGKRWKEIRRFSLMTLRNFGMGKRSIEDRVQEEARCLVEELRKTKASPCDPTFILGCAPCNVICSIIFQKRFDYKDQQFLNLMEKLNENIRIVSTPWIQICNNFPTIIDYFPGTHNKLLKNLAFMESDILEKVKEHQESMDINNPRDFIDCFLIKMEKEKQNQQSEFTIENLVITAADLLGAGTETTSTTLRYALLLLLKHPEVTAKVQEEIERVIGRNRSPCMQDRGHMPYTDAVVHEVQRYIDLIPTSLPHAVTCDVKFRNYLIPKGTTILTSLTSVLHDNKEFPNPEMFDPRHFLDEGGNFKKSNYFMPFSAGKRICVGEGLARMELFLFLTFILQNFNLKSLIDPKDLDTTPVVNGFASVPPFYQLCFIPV

SMILES	activity, negative = inhibition	AC50
Nc1nc(N)c(N=Nc2ccc([As](=O)(O)O)c(O)c2)c(N)n1	31% [at 11.4 µM] (inactive)	
COc1cccc(-n2c(O)c(C=NCCN3CCOCC3)c(=O)[nH]c2=O)c1	9.05% (inactive)	
C[C@@H]1O[C@@H](O[C@H]2C[C@@H](O)[C@]3(CO)[C@@H]4[C@@H](O)C[C@]5(C)[C@H]([C@@H]6COC(=O)C6)CC[C@@]5(O)[C@H]4CC[C@@]3(O)C2)[C@H](O)[C@H](O)[C@@H]1O	10.9% (inactive)	
COc1cc2c(cc1O)C[C@@H]1c3c(cc(O)c(OC)c3-2)CCN1C	12.7% [at 11.4 µM] (inactive)	
N[C@H](Cc1ccc(N(CCCl)CCCl)cc1)C(=O)O		inactive
OCc1cnc[nH]1	-19.3% (inactive)	
c1ccc2c(c1)OC[C@@H](C1=NCCN1)O2		inactive and 7.94 µM (active)
C[C@@]12C=CC(=O)C=C1CC[C@@H]1C2=CC[C@]2(C)[C@@H]1CC[C@H]2C(=O)CN1CCN(c2cc(N3CCCC3)nc(N3CCCC3)n2)CC1		inactive
CCCN[C@@H]1CCc2c(OC)cccc2[C@@H]1C	-33.5% (inactive)	
C=Cn1ccnc1P(=S)(c1nccn1C=C)C1CCCCC1		3.55 µM (active)
CC(C)NC(=O)N1CCCC2(CCN(C(=O)Oc3ccccc3)CC2)C1	-29% (inactive)	
CP(=O)(O)C1=CCNCC1	-20.7% (inactive)	
O=C(CNS(=O)(=O)c1ccc(Br)s1)N1CCC2(CC1)OCCO2		2.82 µM (active)
CCS(=O)(=O)Nc1cccc(C(=C2CCCCC2)c2cnc[nH]2)c1		0.00794 µM (active)
Clc1ccc(C2=CCC[C@H]3CC[C@@H]2N3)cn1		inactive
C=C(C)[C@H]1Cc2c(ccc3c2O[C@H]2COc4cc(OC)c(OC)cc4[C@@H]2C3=O)O1		2.51 µM (active)
C=C[C@]12CN(C)[C@H]3C1[C@@]1(C(=O)Nc4ccccc41)[C@H]1C[C@H]2[C@H]3CO1	12.4% [at 25.6 µM] (inactive)	
C(=C/c1ccccc1)/CN1CCN(CCOC(c2ccccc2)c2ccccc2)CC1		10 µM (active)
Cc1cc(NC(=O)CCC(=O)N2CCC3(CC2)OCCO3)no1	17.5% (inactive)	
CCn1cc(C(=O)O)c(=O)c2cc3c(cc21)OCO3	3.65% [at 25.6 µM] (inactive)	
CC[C@H](Oc1ccc(Cl)cc1)C(=O)OC1C[C@H]2CC[C@@H](C1)N2C (some centres not stated)		0.0158 µM (active)
COc1ccc(NC(=O)N2CCCC3(CCN(C(=O)Oc4ccccc4)CC3)C2)cc1		inactive
O=C(C[n+]1ccc2ccccc2c1)c1ccc2ccc3ccccc3c2c1	1.57% [at 11.4 µM] (inactive)	
CNCCc1cnc[nH]1	-29.9% (inactive)	

SMILES	activity, negative = inhibition	AC50
C[C@H](Br)CN(C[C@H](C)Br)c1ccc2c(c1)Cc1ccccc1-2		2.51 µM (active)
COc1cc(CN2CCN(C(=O)COc3ccccc3)CC2)cc(OC)c1OC		inactive
CCC(=O)Nc1ccc(N2CCN(CC)CC2)c(Cl)c1	-6.94% (inactive)	
CC[C@]1(OC(=O)CN)C(=O)OCc2c1cc1n(c2=O)Cc2cc3ccccc3nc2-1	17% [at 11.4 µM] (inactive)	
COc1ccc(CNC(=O)/C=C\c2ccc3[nH]cc(CCN(C)C)c3c2)cc1	-39.5% (inactive)	
N[C@@H](Cn1oc(=O)[nH]c1=O)C(=O)O	-33.9% (inactive)	
CC[C@H](C(=O)[C@H](C)[C@H](O)[C@H](C)CCc1ccc(C)c(O)c1C(=O)O)[C@H]1O[C@](CC)([C@@H]2CC[C@@](O)(CC)[C@H](C)O2)C[C@H]1C	-35.4% [at 25.6 µM] (inactive)	
O=C(Nc1ccccc1)N1CC[C@@]2(CCCN(C(=O)Oc3ccccc3)C2)C1	-42.9% (inactive)	
COc1ccc2[nH]c3c(c2c1)CCNC3	0.139% (inactive)	
Cn1c[n+](C)cc1C(O)c1ccccc1 (configuration not stated)	-3.97% (inactive)	
C[N+]1(C)[C@@H]2CC(OC(=O)[C@@H](CO)c3ccccc3)C[C@@H]1[C@H]1O[C@H]12 (some centres not stated)	26.7% [at 11.4 µM] (inactive)	
NC[C@H](O)c1cc(O)c(O)cc1F	15.1% (inactive)	
CNCCCc1ccccc1	-25% (inactive)	
CO[C@H]1[C@H](O)[C@H](O[C@@H]2[C@H](Oc3cccc4c(O)c5c(=O)oc6ccc(C)c7c(=O)oc(c34)c5c67)O[C@@H](C)[C@H](O)[C@H]2O)O[C@@H](C)[C@@H]1O	22.4% [at 11.4 µM] (inactive)	
FC(F)(F)c1nc2ccc(SSc3ccc4nc(C(F)(F)F)[nH]c4c3)cc2[nH]1		5.01 µM (active)
CC1=NN=C(c2ccc(N)cc2)c2cc3c(cc2C1)OCO3		inactive and 7.94 µM (active)
S=C=Nc1cccc(C2(N3CCCCC3)CCCCC2)c1	-29.9% (inactive)	
Oc1ccc(CCNCc2cc3c(cc2Br)OCO3)cc1		5.01 µM (active)
CNCCc1c[nH]c2ccc(O)cc12	-19.6% (inactive)	
C/C(O)=C(/C#N)C(=O)Nc1cc(Br)ccc1Br	27.1% (inactive)	
C[C@](N)(CCP(=O)(O)O)C(=O)O		inactive
COC(=O)[C@@H]1[C@@H](O)[C@@]2(O)c3c(OC)cc(OC)cc3O[C@@]2(c2ccc(OC)cc2)[C@H]1c1ccccc1	8.06% [at 11.4 µM] (inactive)	
C#CCN[C@@H](C)Cc1ccccc1	12.5% (inactive)	
